# According to PubChem BioAssay AID1159506 (National Center for Advancing Translational Sciences (NCATS), 2015):
# In all, about 59,000 sequences were measured (the read-out: median about -0.00055, lowest 2% from about -2 on). This excerpt belongs to a sample that is enriched for the lowest values.
# Assay: Identification of proteins required for the processing of the EWS-FLI1 nascent transcript;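 note: robust z of luciferase light less the median z of siRNAs with the same seed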
# Conditions: TC32 Ewing sarcoma NR0B1-luc vs CMV-luc (EWS-FLI1 target promoter against control promoter), 48 h; screened at 20 nM (by protocol)
# How it was run: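 Parallel TC32-NR0B1-luc and TC32-CMV-luc reverse transfections with 20 nM siRNA in RPMI-1640/10% FBS, luciferase measured 48 h later. Seed-adjusted z-scores from normalized, z-score-MAD transformed data; AllStars negative and siGL4 controls on each plate.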
row,Sequence,seed-corrected z-score
1,UAGCUGUCCGUGAAGAUCC against ADCYAP1,0.344
2,UUUGUCCUUAGUAAUGAAU against HOXA13,-0.568
3,AUAGGUUCCUCUAUAUGUG against ZNF396,1.53
4,UCUGCUACUCCAUUGAUCU against TRMT12,-1.63
5,AUUUCCUUGAUUGUCAUCC against SERPINB7,-2.22
6,AGUCGAAUAACAUAUAUCC against NBPF14,-2.13
7,UAGCGAUUGUGAAUCUUGC against RNF19A,-0.443
8,AAUGAUCACAUCGAUAGUG against SGMS2,-2.21
9,UGGUUGUUCAACGCUGUAG against MEA1,-0.557
10,UCAGGUUCUUCCGUAGCUG against PHF21A,-0.312
11,UCUGUUCUCGGUCAAAGAC against DCAF11,-0.91
12,UAUGUCCCAAAUAUACACC against SLC36A3,0.459
13,UUUUAGUCUACGAAGAUCC against ANKIB1,-0.435
14,UUAACUGCACCAUCAGUGU against S100A8,-3.04
15,AAACGGUACAGAGCGCUGC against C1orf233,-1.64
16,AUAGUUGCCGGUGCUCACC against PICK1,-3.04
17,UCCGGAUAUACUGUGCUUC against PCMTD2,0.0601
18,UAUGGUAAUAGUCCUCCAG against FNDC9,-0.0743
19,AAGGUUUUCCGAGUAACUC against LYZL6,1.38
20,UCUGUUUUCAGGUGCAUCC against AHRR,-0.835
21,UUAACUUUCUCGAUAGAAC against SLC45A2,0.853
22,AUAGGCAGCAGUGCACUCG against 5-Sep,-1.81

row,Sequence,seed-corrected z-score
1,UAGUUGUCAGUGAAGACUG against VIP,-2.09
2,UCAGGAUCAAGCAUGUUCC against LOC645177,-0.115
3,UGAACUGCCUGGUCUGUCG against PDE6G,-0.214
4,UAUAACUUGAGAGUAGCUC against POPDC2,0.283
5,UAUCUCCUCAGCUAAUUCG against SLC17A8,0.0229
6,AAAGUAUAAUGGAUGUAUC against GNAI1,-0.47
7,UUAUGAUCCAGGUAGAGGA against INHBE,0.817
8,UGUCUGUUUGUUGAAACUC against APOA5,-0.451
9,UAGUGGAAGACGGAAAAGU against SFN,-0.0924
10,GCUUGCACGACUCACAGAC against DEFB105A,1.34
11,UAACGAGAAAGACGGAUGC against CEP104,-0.248
12,UAGGUUUUCUUCGUUGUCC against MIR503HG,0.872
13,UACGUUAGUUUUGACACGC against RALY,-0.653
14,UCAGGUGGUAGGGAGGUUG against UBE2L6,-2.37
15,ACCUGUCAAAGAGCAAAGC against AMD1P3,0.646
16,AAGGUGAUAAGUACAGUCA against LINC00977,0.26
17,UUCCUCAAAACUGCAGACU against LOC729451,-0.00746
18,UUAUCGAUGUCUUCGUGCC against GCK,-0.301
19,UAUAGUUACAUGACUGCUG against SNU13,-6.52
20,UUUCUUCACGUGGAUAGCC against GABRG2,0.574
21,UACGUUUUCAGAGUAUCAC against PDCD10,0.491
22,UGAUGGUUGAAAUACUGGU against CITED2,-2.05

row,Sequence,seed-corrected z-score
1,UAUGCACAAAGUUUGUGGG against CDC42SE2,-0.65
2,AUCUUCAAUACUUGAAUCU against LINC00467,-0.368
3,AUUGGAGAGAGGUUCAUUC against YWHAH,-0.058
4,AUCCUUAAUGUAACUAUUG against C12orf60,0.108
5,UAUUGUUCCGUCAUGCACU against PTGDS,0.165
6,UAAGGCCCAAAUUUGUCUC against HSF4,-0.0642
7,AAGUCUGCGAUUAAAGCUG against DTNBP1,-2.27
8,UGAAAUAUCUCCAGGAUCU against EFCAB12,0.249
9,UACAUUGAAGCCUAUGGUU against ARF5,0.767
10,UCUCCUUACAUAACACUUC against EPHX2,0.0978
11,UUUGGUGCAAAGUCCAUGC against SKIV2L,-2.51
12,UUCUCGUUCUGUUAAGUUC against CCDC144B,0.479
13,UUGUUAUGAAUGUACAUCG against TMEM181,-5
14,UCUAGAUCACCAAACAUCA against OR1N1,0.571
15,ACAGGCUUUAUCAUACUGC against ZXDC,-0.245
16,AUGCUAGUCAAAAGAAUCG against FBXO40,0.266
17,UUUCUUCCCAUGAUCUUUC against RALBP1,0.057
18,UUAGAUUGCACAAUCCUGU against DMRTC1,0.235
19,UACACUAGCAGUGACCAUG against MBOAT1,0.0459
20,UUUAGAUCUAGAAUUACAC against SPESP1,-0.539
21,UGAAAAUCACGAGAUUUCC against TEAD1,0.305
22,UUCCGAGAUAUGGAGGUAC against KIAA0368,0.95

row,Sequence,seed-corrected z-score
1,UCUGUCGAUAGUCUUCUCG against STIP1,0.345
2,UAACUUCAAACCGAUUUCU against TRMU,-0.389
3,AUAGUGCUCAUGAACAUGG against OR7G1,0.135
4,UCCGGAGUAAGCUUCAACC against DHX9,-0.429
5,AUUGUUAUAGAAGCGGUCU against SPA17,-0.602
6,UUUACCACAGGUUUCUUCC against HIRIP3,-0.591
7,UGUUGUACAACGAUAGCCU against RELL1,-0.595
8,AUGGUAACGAGCUGAAUCC against TWF1,0.694
9,UCGAUGUACACUUUGAGGC against B3GNT8,0.222
10,AUCUCUUCCACUUCCGAGG against SMARCB1,-2.19
11,AUAGCUGCAGGAUCUAAGC against POLR3A,-3.95
12,UUCCUUCCAGCUGUAGGCC against CHRM1,-2.17
13,UGCAUGCUCAUUAAGUUCC against TUBE1,-0.26
14,AUAGGGAACAGGAUAGCCC against C1orf74,1.41
15,UCGUUUACCAAACAGUUUC against BTK,-0.0928
16,AUAGUUGACAUUCCGAACC against CDK5RAP3,0.941
17,UUCUUGUUGGAUAAUGCUG against RFX8,0.126
18,UAGAGGAUAAUGUUCUCGG against ABHD17C,-12.1
19,AACCGGAUUAAGGAAAGUG against BTBD1,-0.375
